Measurements as given in PubChem BioAssay (NCI).
About 79,000 compounds went through this panel and 15% of them were active in at least one assay; those are over-represented in the sample as a whole. The source made the active and inactive calls. Rule as the data show it: active = growth inhibition above about 70%; inactive = the rest.

Legend:
[1] = NCI Yeast Anticancer Drug Screen. Data for the rad50 strain (AID 155);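 also: 0% = growth of vehicle-only cultures of the same strain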; conditions: S. cerevisiae rad50 strain growth inhibition; at 50.0 µM; active compounds read high
Method in brief: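 Relative growth inhibition (compound vs vehicle) was measured in yeast with a defined repair-gene alteration.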

[2] = NCI Yeast Anticancer Drug Screen. Data for the mec2-1 strain (AID 157); conditions: S. cerevisiae mec2-1 strain, at 50.0 µM, active compounds read high
Method in brief: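 Mutant yeast (mec2-1) grown with compound; growth inhibition relative to vehicle control reported.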

[3] = NCI Yeast Anticancer Drug Screen. Data for the sgs1 mgt1 strain (AID 161);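 also: 0% = growth of cultures given vehicle only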; conditions: S. cerevisiae sgs1 mgt1 strain, at 50.0 µM, active compounds read high
Method in brief: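 This yeast growth screen uses a strain with defined DNA-repair lesions; compound-treated growth is compared with vehicle-treated growth.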

[4] = NCI Yeast Anticancer Drug Screen. Data for the cln2 rad14 strain (AID 165);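 also: 0% = growth equal to vehicle treated cultures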; conditions: S. cerevisiae cln2 rad14 strain, at 50.0 µM, active compounds read high
Method in brief: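 Readout is yeast growth inhibition versus vehicle-treated controls, using a strain with cln2 and rad14 alterations exposed to compound.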

[5] = NCI Yeast Anticancer Drug Screen. Data for the bub3 strain (AID 167); conditions: S. cerevisiae bub3 mutant strain, at 50.0 µM, active compounds read high
Method in brief: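 Screening used yeast with an engineered genetic alteration affecting cell cycle control. Compound-exposed cultures were compared with vehicle cultures, and reduced growth was taken as inhibition.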

[6] = NCI Yeast Anticancer Drug Screen. Data for the mlh1 rad18 strain (AID 175); conditions: S. cerevisiae mlh1 rad18 strain growth inhibition; at 50.0 µM; active compounds read high
Method in brief: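 Genetically defined yeast (DNA repair-deficient) exposed to compounds; growth inhibition determined relative to vehicle.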

Measured: growth inhibition

CCOC(=O)C1C(c2ccco2)C2(C#N)C(=N)OC1(C)C2(C#N)C#N (stereo not given)
inactive: [1] 3.45% | [2] 12.3% | [3] -39.5% | [4] -0.9% | [5] -36.8% | [6] -52%

COc1ccc2c(=O)c3ccccc3oc2c1CN(CCCl)CCCl
inactive: [1] 19.9% | [2] 16.4% | [3] -5.2% | [4] 13.2% | [5] -3.1% | [6] -8.25%

Clc1cccc(Cl)c1NC1=NCCS1
inactive: [1] -11.7% | [2] -20.8% | [3] 12.7% | [4] 6.1% | [5] -2.25% | [6] 6.45%

CCC[CH2][Sn]([CH2]CCC)[CH2]CCC.CCC[CH2][Sn]([CH2]CCC)[CH2]CCC
active: [1] 99.4% | [2] 99.7% | [3] 99.7% | [4] 99.5% | [5] 99.7% | [6] 99.2%

O=C(O)C(F)(F)C(F)(Cl)C(F)(F)C(F)(Cl)C(F)(F)Cl (stereo not given) (tested in a mixture with another compound)
inactive: [1] -7.65% | [2] -12.8% | [3] -12.7% | [4] -28.2% | [5] 1.1% | [6] -6.2%

O=C(O)C1C2c3ccccc3C(c3ccccc32)C1C(=O)NCC1CC1 (stereo not given)
inactive: [1] 51.5% | [2] 7.55% | [3] 10.4% | [4] 13.6% | [5] 21.4% | [6] 24.2%

C[Se]c1ncnc2c1c(C#N)cn2C1OC(CO)C(O)C1O (stereo not given)
inactive: [1] 0.75% | [2] 14.3% | [3] -3.3% | [4] -13.5% | [5] 1.45% | [6] 2.65%

CC[C@@H]1[C@H]2C[C@H]3[C@@H]4N(C)c5ccccc5[C@]45C[C@@H](C2[C@H]5O)N3[C@H]1O (stereo not given in full)
inactive: [1] -12.4% | [2] -6.15% | [3] -5.15% | [4] 5.05% | [5] -13.7% | [6] 15.6%

O=Cc1ccccc1O.[Zn+2]
inactive: [1] 9.25% | [2] 6.2% | [3] 2.8% | [4] 3.6% | [5] 0.75% | [6] 1.6%

O=S(=O)(O)C1CCC(O)C2[N-]CCCC21.O=S(=O)(O)C1CCC(O)C2[N-]CCCC21.[Zn+2] (stereo not given)
inactive: [1] 1.75% | [2] 0.9% | [3] 6.2% | [4] 25.8% | [5] -10.7% | [6] 5.05%

O=P(N1CCNCC1)(N1CCNCC1)N1CCNCC1
inactive: [1] -20.1% | [2] -11.8% | [3] -1.35% | [4] -42.5% | [5] 5.45% | [6] -20.2%

CC(C)(C)SCC(NC(=O)OCc1ccccc1)C(=O)O (stereo not given)
inactive: [1] 10.8% | [2] 1.7% | [3] 14.3% | [4] 18.9% | [5] 4.25% | [6] 7%

O=C1NC(=O)C(Cc2cccc(Cl)c2)C(=O)N1
inactive: [1] 15.1% | [2] -6.9% | [3] -15.8% | [4] -8.05% | [5] 0.55% | [6] -36%

Cc1ccc(P(=S)(c2ccccc2)c2ccccc2)c2ccccc12
inactive: [1] 9.9% | [2] 0.45% | [3] -1.5% | [4] 10.6% | [5] 20% | [6] -4.25%

CN(C)CCCNc1c2c(nc3ccc(Cl)cc13)CCCC2
inactive: [1] -1.2% | [2] -20.4% | [3] -31.8% | [4] 6.6% | [5] 9.15% | [6] -7.3%

Nc1ccn(C2OC(COP(=O)(O)Oc3ccccc3)C(O)C2O)c(=O)n1 (stereo not given)
inactive: [1] 11.1% | [2] -11.8% | [3] 17.8% | [4] 4% | [5] 5.2% | [6] 11.3%

COc1ccc(CC(N)c2nn[nH]n2)cc1 (stereo not given)
inactive: [1] 4.1% | [2] -1% | [3] -1.1% | [4] -23.1% | [5] 8.15% | [6] -1.75%

CC(=O)CCC(=O)O.[Ni]
inactive: [1] -37.5% | [2] 0.2% | [3] -7.45% | [4] -27.4% | [5] -7.65% | [6] 1.9%

O=NNc1cncc(NN=O)n1
inactive: [1] -37.9% | [2] 1.1% | [3] -2.8% | [4] -14.9% | [5] -4.95% | [6] 3.75%

O=C(O)c1cccc([As]=[As]c2cccc(C(=O)O)c2)c1 (stereo not given)
inactive: [1] 8.4% | [2] -9.35% | [3] -8.75% | [5] -65.3% | [6] 1%
active: [4] 83.2%
